This is part of a sample that, as a whole, favours compounds with a hit. Of some 83,000 tested, about 20% had one in any assay.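 Single-dose data. Exposure time 48 hours. Values below 10 considered active.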 Values without a mark were called inactive. The source made the active and inactive calls.

For the first experiment, the system named is EKVX NSCLC. The experiment is described as follows: NCI-60 one-dose screen, 48 h (100 = growth as untreated, 0 = no growth, -100 = all killed). To be noted: 10 µM unless noted.
Regarding `C=C(C)[C@@H]1C[C@H](O)Cc2cc(F)ccc2N1`, the growth is 87.3%.

For the molecule `COc1ccc2c(c1)[nH]c(=O)c1c3cccc(F)c3cn21`, the growth is 46.8%.

As to `CN(C)c1nc2c(N)ncnc2n1C1OC(CO)C(O)C1O` (stereo unspecified), the growth is 112%.

In the case of `O=C1NN(C(=O)c2ccc(Cl)cc2)C(c2ccccc2)=N/C1=C\c1ccc(F)cc1`, the growth was 90.7%.

Regarding `N[C@H]1CN(C(=O)c2cc3cc(Br)c(F)c(F)c3[nH]2)C[C@@H]1O`, the growth is 92.8%.

In the case of `NC(=S)N/N=C1\CCCC(C(F)(F)F)C1` (stereo unspecified), the growth was 84.7%.

The next experiment deals with SN12C renal. Described as above. The following applies: 10 µM unless noted.
Consider `O=c1cc(Cc2ccc([N+](=O)[O-])cc2)[nH]c(=O)[nH]1`, for which the growth is 98.4%.

In the case of `Cc1csc(NC(c2ccccc2)c2c(C)nc3ccccn23)n1` (stereo unspecified), the growth was 99.9%.

Regarding `Cc1ccc(/C=C2\CN(C(=O)CCN3CCC(=NO)CC3)C/C(=C\c3ccc(C)cc3)C2=O)cc1`, the growth is -34.4% (active).

On to `O=C1Nc2ccc3c(c2/C1=C\c1cc2c(cc1Br)OCO2)OCO3`, for which the growth was 26.7%.

Take `c1ccc(-c2nc(N3CCNCC3)c3nc(-c4ccccc4)oc3n2)cc1`: the growth is -92.2% (active).

As to `CCN(CC)c1ccc(CNc2ccnc3ccccc23)cc1`, the growth was 64%.

On to `CN(CCCCN(C[C@H]1Cc2ncccc2CN1)[C@H]1CCCc2cccnc21)C1CCC(F)(F)CC1`, for which the growth was 86.1%.

For the molecule `ClC(Cl)c1nc(-c2ccccc2)nc2cc(-c3ccccc3)nn12`, the growth is 72.1%.

As for `O=[N+]([O-])c1ccc(OCCCOc2ccccc2)cc1`, the growth was 104%.

In the case of `N#C/C(=C1C=C/C(=N/O)C(Cl)=C/1)c1ccc(Cl)cc1`, the growth is 66.6%.

For `CCCCC(CC)OC(=O)C(Br)CC` (stereo unspecified), the growth is 115%.

On to `C=C[C@@H]1C[C@@H]2Cc3c(C)cc(C)cc3N1O2`, for which the growth is 101%.

Take `C=C[C@@H]1C[C@@H]2Cc3ccccc3N1O2`: the growth was 97.5%.

For the molecule `CC(=O)OC[C@]12CC[C@H]3[C@@H](C[C@H]4O[C@]45CC=CC(=O)[C@]35C)[C@]1(O)CC[C@@]2(O)[C@@](C)(O)C1CC(C)=C(C)C(=O)O1` (stereo partly specified), the growth was -39.2% (active).

Take `CO[C@H]1NC(=O)N(S(=O)(=O)c2ccc(Cl)cc2)[C@@H]1OC`: the growth was 102%.

`COC(=O)c1cc2cc(-c3ccc(OC)cc3)cnc2[nH]1`: the growth is 51.9%.

In the case of `O=C(Nc1cccc(-n2cc(-c3ccncc3)c(-c3ccc(Cl)c(O)c3)n2)c1)Nc1cc(C(F)(F)F)cc(C(F)(F)F)c1`, the growth is -36.1% (active).

As to `C[n+]1c(/C=C/c2c(O)ccc3ccccc23)ccc2ccccc21`, the growth is 32.4%.

In the case of `COc1ccc(-c2cn(-c3cccc(C(=O)/C=C/c4cc(OC)c(OC)c(OC)c4)c3)c(=O)[nH]2)cc1OC`, the growth is 78.1%.

Turning to `C=C[C@@H]1C[C@H](O)Cc2c(C)cc(C)cc2N1`, the growth was 95.9%.

Take `O=C(O)Cc1cccc(=O)c(O)c1C(=O)O`: the growth was 101%.

On to `COc1cc(/C=C/C(=O)c2ccc(Nc3ncnc4cc(OC)c(OC)cc34)cc2)cc(OC)c1`, for which the growth is 91.1%.

In the case of `COc1cc(/C=C/C(=O)c2cccc(-n3cc(-c4cc(OC)c(OC)c(OC)c4)[nH]c3=O)c2)cc(OC)c1OC`, the growth is 11.5%.

On to `COC1=C(OC)C(=O)C(CCCCCCCCCC[P+](c2ccccc2)(c2ccccc2)c2ccccc2)=C(C)C1=O`, for which the growth is -74.8% (active).

For the molecule `C=C[C@@H]1C[C@H](O)Cc2ccccc2N1`, the growth is 103%.

As to `CCN1C(=O)N(CC)C2C1NN=c1s/c(=C\c3cccnc3)c(=O)n12` (stereo unspecified), the growth is 45.2%.

On to `O=S(=O)(CC(O)(c1ccccc1)c1ccccc1)CC(O)(c1ccccc1)c1ccccc1`, for which the growth is 90.1%.

As to `CCN(CC)CCCC(C)Nc1c2ccc(Cl)cc2nc2cc(OC)c(OC)cc12` (stereo unspecified), the growth was 34.3%.

Take `CCCCCCCCCCCC(=O)NCCC[N+](C)(C)CC(=O)[O-]`: the growth was 103%.

For `CCOC(=O)/C(C#N)=C1/C(=O)Nc2ccccc21`, the growth is 96.3%.

Take `Cn1c(=O)c2[nH]c(C3CC=CCC3)nc2n(C)c1=O` (stereo unspecified): the growth is 99.4%.

Turning to `O=[N+]([O-])c1cc(S(=O)(=O)Oc2ccccc2)ccc1Cl`, the growth is 29.6%.

As to `C=C(C)[C@@H]1C[C@H](O)Cc2cc(F)ccc2N1`, the growth is 93.8%.

Consider `COc1ccc2c(c1)[nH]c(=O)c1c3cccc(F)c3cn21`, for which the growth was 39.3%.

With `CN(C)c1nc2c(N)ncnc2n1C1OC(CO)C(O)C1O` (stereo unspecified), the growth was 104%.

The values are drawn from PubChem BioAssay (NCI).
